Measurements reported in PubChem BioAssay AID493206 (National Center for Advancing Translational Sciences (NCATS), 2011).
Several values for one entry are separate records, joined by “and”; a condition that tells them apart may be missing. Equal entries are not always repeated. Records with an inconclusive call do not appear. Activity calls are given as the source filed them. Calls follow the shape of the dose curve; as a rule, active = well fitted inhibition curve with a large enough effect; inconclusive = small, poorly fitted or top-dose-only effect; inactive = flat fitted curve, though single readings scatter.

These molecules were tested against Dual specificity tyrosine-phosphorylation-regulated kinase 1A (Homo sapiens) (UniProt Q13627) (assay: Assay for Inhibitors of Dual-Specificity Tyrosine-(Y)-Phosphorylation Regulated Kinase 1A (Kinase-Glo assay): round 2 SAR). Details: recombinant DYRK1A, Kinase-Glo ATP depletion luminescence; series mostly up to 76.9 µM; activity, negative = inhibition: at the top concentration.
Text: NIH Molecular Libraries Probe Production Centers Network [MLPCN] NIH Chemical Genomics Center [NCGC] MLPCN Grant: 1R03MH084827-01 PI Name: Tom Misteli NCGC Assay Overview: The CMGC group of protein kinases which includes CDK-like kinases (Clk) and Dyks are essential kinases found in all eukaryotes. Clks have been implicated to play a role in the regulation of alternative splicing; while Dyrks, in particular over expression of Dyrk1A, has been linked to diseases as Down syndrome (DS; OMIM 190685) and Alzheimer disease (AD; OMIM 104300). Among the members of the CMGC group, the Clks and the Dyrks are very closely related therefore to determine validity and selectivity of an active compound observed in the CLK4 qHTS screen (AID:1770), a bioluminescent counter-screen against Dyrk1A was developed. In addition, potent and selective compounds against Dyrk1A were identified to further assess the role of this enzyme in DS and AD. Dyrk1A (Invitrogen, cat # PV3785) was assayed using ATP and DYRKtide (AnaSpec, cat# 62698) as substrates. Promega Kinase-Glo (cat# V6712) technology was used to detect the residual ATP following kinetic reaction. The Kinase-Glo Plus contains Ultra-Glo [5] luciferase and D-luciferin which generates a bioluminescence signal from the remaining ATP. No enzyme and harmine (Sigma, cat # 286044-1G), a compound shown to inhibit Dyrks were used as a positive control; while DMSO treatment was used as a negative control.
NCGC Assay Protocol Summary: Two uL/well of substrate solution (8uM Dyrktide, 2uM ATP, 25mM Tris-HCl pH 7.5, 10mM MgCl2 , 0.5mM EGTA, 5mM cystein, 0.01% Triton X-100 final concentration) was dispensed into 1536-well assay plates (Greiner, solid white, medium-binding plates) with Aurora Discovery BioRAPTR Flying Reagent Dispenser (FRD, Beckton-Dickenson). Compound solution (23 nL) was transferred to the assay plate using Kalypsys pin tool equipped with a 1536-pin tool. One uL/well enzyme solution (5nM Dyrk1A, 25mM Tris-HCl pH7.5, 10mM MgCl2, 0.5mM EGTA, 5mM cystein, 0.01% Triton X-100 final concentration) was then added using FRD yielding a total kinase reaction volume of 3uL/well. After 2 hours of room temperature incubation, 3uL Kinase-Glo detection reagent was added for a final assay volume of 6uL/well. The plates were spun for 30 seconds (1000 rpm) and incubated at ambient temperature for 2 minutes followed by a luminescence read using Perkin Elmer ViewLux plate reader at 3 seconds exposure time and 2x binning.

How did the Potency turn out when `O=C(O)c1ccc(-c2ccc3ncnc(NCC4CCCO4)c3c2)o1` (stereo not given) was run?
The Potency was 23.2 µM (active).

`CCCNc1ncnc2ccc(-c3ccc4c(c3)OCO4)cc12` was tested. Which Potency did it give?
The Potency was 0.184 µM (active).

Which Potency does the source give for `Cc1cccc(-c2ccc3ncnc(NCc4cccc(F)c4)c3c2)c1` here?
The Potency was 13 µM (active).

For `CCNC(=O)c1ccc(-c2ccc3ncnc(NCc4nccs4)c3c2)o1`, which Potency is on record?
The Potency was 10.4 µM (active).

With `Cc1ccc(CN(C)c2ncnc3ccc(-c4ccc(CO)o4)cc23)o1` as the molecule, how does the Potency read?
The Potency was 0.823 µM (active).

`Fc1cccc(CNc2ncnc3ccc(-c4cccnc4)cc23)c1` was tested. Which Potency did it give?
The Potency was 26 µM (active).

With `Cc1cccc(CNc2ncnc3ccc(-c4cccnc4)cc23)c1` as the molecule, how does the Potency read?
Its Potency is 29.2 µM (active).

How did the Potency turn out when `c1nc(NCc2ccc3c(c2)OCO3)c2cc(-c3ccc4c(c3)OCCO4)ccc2n1` was run?
The Potency was 4.12 µM (active).

How did the Potency turn out when `O=C(O)c1ccc(-c2ccc3ncnc(NCc4nccs4)c3c2)o1` was run?
The Potency was 18.4 µM (active).

Which Potency does the source give for `CC(O)c1ccc(-c2ccc3ncnc(N4CCOCC4)c3c2)o1` (stereo not given) here?
The Potency was 23.2 µM (active).

Which Potency does the source give for `CCNC(=O)c1ccc(-c2ccc3ncnc(NCCc4cnc[nH]4)c3c2)o1` here?
The Potency was 11.6 µM (active).

With `Cc1ccc(CNc2ncnc3ccc(-c4ccc(C(=O)O)o4)cc23)o1` as the molecule, how does the Potency read?
Its Potency is 10.4 µM (active).

`Cn1ccc2cc(-c3ccc4ncnc(NCc5ccc6c(c5)OCO6)c4c3)ccc21` was tested. Which “activity, negative = inhibition” value did it give?
Its value is -10.9% (inactive).

`COc1cccc(Nc2ncc3ncc(=O)n(C)c3n2)c1` was tested. Which Potency did it give?
The Potency was 11.6 µM (active).

How did the Potency turn out when `Clc1cccc(-c2ccc3ncnc(NCc4cccnc4)c3c2)c1` was run?
The Potency was 18.4 µM (active).

How did the “activity, negative = inhibition” value turn out when `CN1CCN(c2ncc3nc(-c4cn(C)c5ccccc45)c(=O)n(Cc4cccs4)c3n2)CC1` was run?
Its value is -6.07% (inactive).

`Cc1ccsc1CN(C)c1ncnc2ccc(-c3ccc([C@@H](C)O)o3)cc12` was tested. Which Potency did it give?
Its Potency is 3.68 µM (active) and 1.46 µM (active) and 1.04 µM (active).

With `c1cncc(CNc2ncnc3ccc(-c4ccoc4)cc23)c1` as the molecule, how does the Potency read?
Its Potency is 9.23 µM (active).

Which Potency does the source give for `Cc1csc(CNc2ncnc3cc(-c4ccc5c(c4)OCO5)ccc23)n1` here?
Its Potency is 29.2 µM (active).

How did the Potency turn out when `Cn1cncc1CNc1ncnc2ccc(-c3ccc4c(c3)OCO4)cc12` was run?
The Potency was 0.463 µM (active).

Which Potency does the source give for `c1cncc(-c2ccc3ncnc(NCc4cccs4)c3c2)c1` here?
Its Potency is 23.2 µM (active).

With `Clc1ccccc1-c1ccc2ncnc(NCc3ccc4c(c3)OCO4)c2c1` as the molecule, how does the “activity, negative = inhibition” value read?
The value was -14.5% (inactive).

Which Potency does the source give for `COc1cccc(-c2ccc3ncnc(NCc4cccc(F)c4)c3c2)c1` here?
Its Potency is 4.63 µM (active).

For `Cc1csc(CNc2ncnc3ccc(-c4ccc(C(C)O)o4)cc23)n1` (stereo not given), which Potency is on record?
The Potency was 26 µM (active).

`c1csc(CNc2ncnc3ccc(-c4ccc5c(c4)OCO5)cc23)n1` was tested. Which Potency did it give?
The Potency was 0.184 µM (active).

`CN(CC(=O)O)c1ncnc2ccc(-c3ccc4c(c3)OCO4)cc12` was tested. Which Potency did it give?
Its Potency is 8.23 µM (active).

`CCNC(=O)c1ccc(-c2ccc3ncnc(NCc4ccc(C)o4)c3c2)o1` was tested. Which Potency did it give?
Its Potency is 9.23 µM (active).

`c1csc(CNc2ncnc3ccc(-c4ccc5c(c4)OCO5)cc23)c1` was tested. Which Potency did it give?
Its Potency is 0.184 µM (active).

`Cc1csc(CNc2ncnc3ccc(-c4ccc(C(=O)O)o4)cc23)n1` was tested. Which Potency did it give?
The Potency was 14.6 µM (active).

With `c1cncc(CNc2ncnc3ccc(-c4ccc5c(c4)OCCO5)cc23)c1` as the molecule, how does the Potency read?
The Potency was 1.16 µM (active).

How did the Potency turn out when `c1nc(NCc2ccc3c(c2)OCO3)c2cc(-c3ccoc3)ccc2n1` was run?
Its Potency is 18.4 µM (active).

How did the Potency turn out when `O=C(O)c1ccc(-c2ccc3ncnc(N4CCOCC4)c3c2)o1` was run?
The Potency was 26 µM (active).

With `CN(CC1CCCCC1)c1ncnc2ccc(-c3ccc4c(c3)OCO4)cc12` as the molecule, how does the Potency read?
The Potency was 0.26 µM (active).

With `COc1cccc(-c2ccc3ncnc(NCc4ccc5c(c4)OCO5)c3c2)c1` as the molecule, how does the Potency read?
Its Potency is 9.23 µM (active).

`Cc1nc(CCNc2ncnc3ccc(-c4ccc5c(c4)OCO5)cc23)cs1` was tested. Which Potency did it give?
Its Potency is 0.26 µM (active).

Which Potency does the source give for `Cc1csc(CNc2ncnc3ccc(-c4ccc5c(c4)OCO5)cc23)n1` here?
Its Potency is 0.207 µM (active).

`Fc1cccc(CNc2ncnc3ccc(-c4ccc5c(c4)OCO5)cc23)c1` was tested. Which Potency did it give?
The Potency was 0.463 µM (active).

For `Clc1ccccc1-c1ccc2ncnc(NCc3cccs3)c2c1`, which Potency is on record?
The Potency was 6.54 µM (active).

For `Clc1cccc(-c2ccc3ncnc(NCc4ccc5c(c4)OCO5)c3c2)c1`, which “activity, negative = inhibition” value is on record?
The value was -15.5% (inactive).

How did the “activity, negative = inhibition” value turn out when `Cn1ccc2cc(-c3ccc4ncnc(NCc5cccc(F)c5)c4c3)ccc21` was run?
The value was -5.48% (inactive).
